Data as given in PubChem BioAssay (NCI).
Compounds without any hit were thinned out: in the full panel of roughly 83,000, 20% have a hit.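 For each line, cells grew in 96-well plates with the test compound present at a single concentration for 48 hours.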 A number with no mark means an inactive call. Calls of active or inactive are those of the source. The calls were made as follows: active = growth percent below 10; inactive = the rest.

Columns and labels:
Test in all cases: NCI-60 one-dose screen, 48 h (100 = growth as untreated, 0 = no growth, -100 = all killed)
Conditions in all cases: 10 µM unless noted
[1] = system: DU-145 prostate
[2] = system: K-562 leukemia
[3] = system: MALME-3M melanoma
[4] = system: MDA-MB-231 breast
[5] = system: SF-268 CNS
[6] = system: SF-295 CNS
[7] = system: SF-539 CNS
[8] = system: UACC-257 melanoma
[9] = system: M14 melanoma
[10] = system: HCT-15 colon
[11] = system: HT29 colon
[12] = system: SNB-75 CNS
[13] = system: SNB-19 CNS
[14] = system: U251 CNS
[15] = system: PC-3 prostate
[16] = system: SK-MEL-5 melanoma
[17] = system: UACC-62 melanoma
[18] = system: LOX IMVI melanoma
[19] = system: SK-MEL-28 melanoma

CCCCCCCCN1C(=O)/C(=c2\sc3n(c2=O)C2C(NN=3)N(CC)C(=O)N2CC)c2ccccc21 (centres undefined)
growth [1]: 97.8% | growth [2]: 92.6% | growth [3]: 82.6% | growth [4]: 71.5% | growth [5]: 65.3% | growth [6]: 73% | growth [7]: 59.9% | growth [8]: 96.3% | growth [9]: 95.4% | growth [10]: 93.2% | growth [11]: 100% | growth [12]: -13% (active) | growth [13]: 45.7% | growth [14]: 46.2% | growth [15]: 81.7% | growth [16]: 96.9% | growth [17]: 76.3% | growth [18]: 81.9% | growth [19]: 88.3%

O=S(=O)(NCCCNc1nccc(-c2c(-c3ccc(F)c(O)c3)nc3sccn23)n1)c1ccc(F)cc1
growth [1]: 11.5% | growth [2]: 3.41% (active) | growth [3]: -14.7% (active) | growth [4]: -23.1% (active) | growth [5]: 9.56% (active) | growth [6]: -12.1% (active) | growth [7]: 18.5% | growth [8]: -10% (active) | growth [9]: 6.75% (active) | growth [10]: 6.51% (active) | growth [11]: 9.5% (active) | growth [12]: 51.3% | growth [13]: 19.7% | growth [14]: 2.83% (active) | growth [15]: 8.22% (active) | growth [16]: -45.1% (active) | growth [17]: -42.2% (active) | growth [18]: 2.15% (active) | growth [19]: 9.19% (active)

NS(=O)(=O)c1cccc(NC(=O)C(=O)C2C(=O)Nc3ccccc32)c1 (centres undefined)
growth [1]: 107% | growth [2]: 109% | growth [3]: 102% | growth [4]: 95.7% | growth [5]: 105% | growth [6]: 94.2% | growth [7]: 101% | growth [8]: 100% | growth [9]: 99.1% | growth [10]: 99.8% | growth [11]: 102% | growth [12]: 74.6% | growth [13]: 100% | growth [14]: 107% | growth [15]: 88.8% | growth [16]: 96.7% | growth [17]: 94.4% | growth [18]: 95.6% | growth [19]: 107%

Cc1ccc(C2CC(c3cccc(Nc4ccncc4)c3)=NN2c2cc(Cl)cc(Cl)c2)cc1 (centres undefined)
growth [1]: 30.8% | growth [2]: 1.45% (active) | growth [3]: 1.81% (active) | growth [4]: 40.9% | growth [5]: 82.8% | growth [6]: -6.71% (active) | growth [7]: 78.1% | growth [8]: 76.2% | growth [9]: 2.02% (active) | growth [10]: -65.6% (active) | growth [11]: -7.29% (active) | growth [12]: 70.2% | growth [13]: 84.9% | growth [14]: -48.8% (active) | growth [15]: 33.8% | growth [16]: 68.8% | growth [17]: 99.4% | growth [18]: -87.3% (active) | growth [19]: -72.7% (active)

O=C(N/N=C/c1ccc(O)c(O)c1)c1sc2ccccc2c1Cl
growth [1]: 108% | growth [2]: 95.9% | growth [3]: 96.8% | growth [4]: 101% | growth [5]: 77.9% | growth [6]: 114% | growth [7]: 52.2% | growth [8]: 111% | growth [9]: 97.7% | growth [10]: 33.9% | growth [11]: 105% | growth [12]: 83.2% | growth [13]: 59.4% | growth [14]: 59.2% | growth [15]: 66.6% | growth [16]: 81.8% | growth [17]: 73.8% | growth [18]: 68.7% | growth [19]: 56.8%

CCN(CC)CCCC(Nc1c2ccc(Cl)cc2nc2ccc(OC)cc12)c1ccc(Cl)cc1 (centres undefined)
growth [1]: 23.8% | growth [2]: -58.2% (active) | growth [3]: -82.3% (active) | growth [4]: -59.1% (active) | growth [5]: 14.2% | growth [6]: -85.7% (active) | growth [7]: -90.9% (active) | growth [8]: -86.7% (active) | growth [9]: -89% (active) | growth [10]: -54.7% (active) | growth [11]: -49.6% (active) | growth [12]: 16.7% | growth [13]: 6.15% (active) | growth [14]: -85.9% (active) | growth [15]: 33.6% | growth [16]: -93.7% (active) | growth [17]: -70.6% (active) | growth [18]: -83.3% (active) | growth [19]: -88.7% (active)

Clc1ccc(N2N=C(c3cccc(Nc4ccncc4)c3)CC2c2ccccc2)cc1 (centres undefined)
growth [1]: 100% | growth [2]: 46% | growth [3]: 93.5% | growth [4]: 93.2% | growth [5]: 78.1% | growth [6]: 102% | growth [7]: 86% | growth [8]: 101% | growth [9]: -55.4% (active) | growth [10]: 103% | growth [11]: 80.7% | growth [12]: 65% | growth [13]: 95.6% | growth [14]: 90.4% | growth [15]: 84.9% | growth [16]: 94% | growth [17]: 96.9% | growth [18]: 86.8% | growth [19]: 90.4%

c1ccc(N2N=C(c3cccc(Nc4ccncc4)c3)CC2c2ccc3c(c2)OCO3)cc1 (centres undefined)
growth [1]: 16.4% | growth [2]: 4.94% (active) | growth [3]: -22.6% (active) | growth [4]: 37.7% | growth [5]: 29.9% | growth [6]: -17.1% (active) | growth [7]: 9.86% (active) | growth [8]: 27.2% | growth [9]: 93.1% | growth [10]: -26% (active) | growth [11]: 6.66% (active) | growth [12]: 5.74% (active) | growth [13]: 42.4% | growth [14]: 4.31% (active) | growth [15]: 14.3% | growth [16]: -14.3% (active) | growth [17]: 62.1% | growth [18]: -22.1% (active) | growth [19]: -52.7% (active)

O=C1Nc2c(ccc(Cl)c2Cl)/C1=C/c1ccc(O)cc1
growth [1]: 119% | growth [2]: 91.9% | growth [3]: 108% | growth [4]: 88.7% | growth [5]: 89.1% | growth [6]: 87.6% | growth [7]: 98.3% | growth [8]: 102% | growth [9]: 100% | growth [10]: 90.8% | growth [11]: 94.7% | growth [12]: 56.7% | growth [13]: 68.8% | growth [14]: 83.8% | growth [15]: 98.1% | growth [16]: 87.1% | growth [17]: 76.7% | growth [18]: 63.7% | growth [19]: 123%

CN1CCN(c2cc(F)c(NC3=C(Cl)C(=O)c4ncccc4C3=O)c(F)c2)CC1
growth [1]: -67.6% (active) | growth [2]: -0.834% (active) | growth [3]: -96.1% (active) | growth [4]: -32% (active) | growth [5]: 48.7% | growth [6]: 78.8% | growth [7]: -25.1% (active) | growth [8]: -62.2% (active) | growth [9]: -40.5% (active) | growth [10]: -8.53% (active) | growth [11]: 11.2% | growth [12]: 38% | growth [13]: 96.3% | growth [14]: -9.88% (active) | growth [15]: 11.8% | growth [16]: -91.7% (active) | growth [17]: -45.6% (active) | growth [18]: -70.3% (active) | growth [19]: -55.1% (active)

Clc1ccc(N2N=C(c3cccc(Nc4ccncc4)c3)CC2c2ccc3c(c2)OCO3)cc1 (centres undefined)
growth [1]: 41.9% | growth [2]: 5.23% (active) | growth [3]: 25.5% | growth [4]: 37.8% | growth [5]: 63.1% | growth [6]: 39% | growth [7]: 81.9% | growth [8]: 86% | growth [9]: -52.4% (active) | growth [10]: -21.1% (active) | growth [11]: 3.63% (active) | growth [12]: 55.9% | growth [13]: 80.6% | growth [14]: 5.93% (active) | growth [15]: 31.3% | growth [16]: 30.9% | growth [17]: 90.8% | growth [18]: -74.4% (active) | growth [19]: -12.5% (active)
